# Measurements: ChEMBL document CHEMBL3988442, “University of Dundee, Small-Polar-MMV Screening Library” (2021)
# For some assays here: Measured potencies and affinities stand elsewhere.
# What was measured:
# Design in all cases: scale not given: direction of the effect not stated beside the values
# [1] = molecular target: Protein translocase subunit SecA (Escherichia coli (strain K12)) (UniProt P10408); assay: Assay to Identify E. coli SecA ATPase Inhibitors; assay type: functional; details: 30 µM
# [2] = molecular target: T1, Ubiquitin-activating enzyme e1, putative (Leishmania donovani (strain BPK282A1)) (UniProt E9BSI1); assay: Leishmania donovani Ubiquitin Activating Enzyme (LdE1); assay type: functional; details: 30 µM
# T1 sequence (whole entry): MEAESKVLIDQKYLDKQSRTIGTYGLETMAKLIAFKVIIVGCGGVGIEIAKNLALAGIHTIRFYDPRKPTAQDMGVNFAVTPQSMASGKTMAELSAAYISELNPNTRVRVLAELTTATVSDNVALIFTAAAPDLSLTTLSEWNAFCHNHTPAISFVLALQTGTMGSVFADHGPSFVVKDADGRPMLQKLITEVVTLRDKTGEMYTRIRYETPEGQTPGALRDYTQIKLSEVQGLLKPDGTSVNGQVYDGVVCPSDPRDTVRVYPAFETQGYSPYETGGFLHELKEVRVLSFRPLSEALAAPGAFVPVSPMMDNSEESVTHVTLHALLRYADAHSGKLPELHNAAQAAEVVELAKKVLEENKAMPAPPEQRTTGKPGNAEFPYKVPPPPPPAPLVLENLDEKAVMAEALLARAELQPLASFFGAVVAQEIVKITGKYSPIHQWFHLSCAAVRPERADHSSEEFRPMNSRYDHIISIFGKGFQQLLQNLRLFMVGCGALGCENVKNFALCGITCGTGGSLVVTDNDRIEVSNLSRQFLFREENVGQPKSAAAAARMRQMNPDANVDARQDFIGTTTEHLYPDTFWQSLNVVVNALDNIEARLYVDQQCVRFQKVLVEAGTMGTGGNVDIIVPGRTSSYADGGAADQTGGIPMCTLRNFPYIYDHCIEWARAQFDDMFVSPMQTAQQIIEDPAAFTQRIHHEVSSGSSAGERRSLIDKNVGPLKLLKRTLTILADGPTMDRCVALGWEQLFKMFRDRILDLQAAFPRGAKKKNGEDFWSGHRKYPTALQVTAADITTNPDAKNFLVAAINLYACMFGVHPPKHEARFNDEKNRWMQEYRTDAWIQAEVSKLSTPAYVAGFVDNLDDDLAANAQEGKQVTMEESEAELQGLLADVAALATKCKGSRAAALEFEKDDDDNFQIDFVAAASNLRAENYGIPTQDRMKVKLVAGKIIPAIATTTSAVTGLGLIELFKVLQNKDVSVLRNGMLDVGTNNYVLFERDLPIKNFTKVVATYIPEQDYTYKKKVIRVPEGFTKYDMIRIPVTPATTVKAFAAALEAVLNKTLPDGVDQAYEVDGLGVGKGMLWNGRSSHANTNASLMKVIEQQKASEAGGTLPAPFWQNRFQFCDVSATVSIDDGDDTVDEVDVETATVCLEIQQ
# [3] = molecular target: AMP-activated protein kinase, AMPK (Homo sapiens) (UniProt P54646+O43741+P54619+Q9UGJ0+Q9Y478+Q13131+Q9UGI9); assay: AMP-dependent Kinase enzyme assay. An in vitro enzyme assay that detects ADP turnover that is directly proportional to AMPK activity. This uses naive AMPK that is activated during the assay with MK-8722; assay type: functional; details: 30 µM
# [4] = molecular target: Sialic acid-binding Ig-like lectin 9 (Homo sapiens) (UniProt Q9Y336); assay: Hs-Siglec9 ALPHAscreen SOP 20170721; details: 10 µM
# Trypanosoma cruzi = assay: Trypanosoma cruzi phosphomannomutase and mannose-1-phosphate guanylyltransferase assay; assay type: functional; details: 10 µM
# [5] = molecular target: T2, Arginase-2, mitochondrial (Homo sapiens) (UniProt P78540); assay: in vitro enzyme assay to detect the production of urea directly proportional to the activity of Arginase II; assay type: functional; details: 33.3 µM; further: in the data most compounds retested in dose-response had high values
# T2 sequence (whole entry): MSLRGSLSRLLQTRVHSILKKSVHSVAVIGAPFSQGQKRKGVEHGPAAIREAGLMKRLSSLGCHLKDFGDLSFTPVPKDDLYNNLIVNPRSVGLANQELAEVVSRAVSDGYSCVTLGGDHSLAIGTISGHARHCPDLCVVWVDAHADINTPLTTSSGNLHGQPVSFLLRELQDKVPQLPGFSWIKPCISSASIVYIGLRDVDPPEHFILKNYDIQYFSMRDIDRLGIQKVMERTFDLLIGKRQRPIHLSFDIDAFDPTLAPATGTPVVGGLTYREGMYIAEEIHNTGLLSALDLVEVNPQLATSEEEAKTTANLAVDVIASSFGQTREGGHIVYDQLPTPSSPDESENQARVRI
# [6] = molecular target: T3, Proteasome subunit beta (Trypanosoma cruzi) (UniProt O96673); assay: Trypanosoma cruzi proteasome chymotrypsin-like activity (TcProtChymo) assay.; further: in the data most compounds retested in dose-response had high values; assay type: functional; details: 9.37 µM
# T3 sequence (whole entry): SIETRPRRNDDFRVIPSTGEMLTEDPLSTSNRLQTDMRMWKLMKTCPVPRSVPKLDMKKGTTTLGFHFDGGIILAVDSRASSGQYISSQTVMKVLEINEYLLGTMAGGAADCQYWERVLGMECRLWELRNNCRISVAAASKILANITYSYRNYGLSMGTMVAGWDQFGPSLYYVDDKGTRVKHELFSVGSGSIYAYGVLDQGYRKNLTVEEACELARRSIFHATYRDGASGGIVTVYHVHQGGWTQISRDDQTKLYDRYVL
# Homo sapiens = organism: Homo sapiens; assay: To identify inhibition of the IFN signalling (Jak-Stat) pathway via expression of an eGFP reporter gene under the control of an IFN-stimulated response element (ISRE) containing MxA promoter.; assay type: functional; details: 30 µM
# [7] = molecular target: T4, Tyrosyl-tRNA synthetase, putative (Trypanosoma cruzi (strain CL Brener)) (UniProt Q4DSP6); assay: Trypanosoma cruzi tyrosyl tRNA synthetase (TcYRS) _High Tyrosine SOP; assay type: functional; details: 30 µM; further: in the data most compounds retested in dose-response had high values
# T4 sequence (whole entry): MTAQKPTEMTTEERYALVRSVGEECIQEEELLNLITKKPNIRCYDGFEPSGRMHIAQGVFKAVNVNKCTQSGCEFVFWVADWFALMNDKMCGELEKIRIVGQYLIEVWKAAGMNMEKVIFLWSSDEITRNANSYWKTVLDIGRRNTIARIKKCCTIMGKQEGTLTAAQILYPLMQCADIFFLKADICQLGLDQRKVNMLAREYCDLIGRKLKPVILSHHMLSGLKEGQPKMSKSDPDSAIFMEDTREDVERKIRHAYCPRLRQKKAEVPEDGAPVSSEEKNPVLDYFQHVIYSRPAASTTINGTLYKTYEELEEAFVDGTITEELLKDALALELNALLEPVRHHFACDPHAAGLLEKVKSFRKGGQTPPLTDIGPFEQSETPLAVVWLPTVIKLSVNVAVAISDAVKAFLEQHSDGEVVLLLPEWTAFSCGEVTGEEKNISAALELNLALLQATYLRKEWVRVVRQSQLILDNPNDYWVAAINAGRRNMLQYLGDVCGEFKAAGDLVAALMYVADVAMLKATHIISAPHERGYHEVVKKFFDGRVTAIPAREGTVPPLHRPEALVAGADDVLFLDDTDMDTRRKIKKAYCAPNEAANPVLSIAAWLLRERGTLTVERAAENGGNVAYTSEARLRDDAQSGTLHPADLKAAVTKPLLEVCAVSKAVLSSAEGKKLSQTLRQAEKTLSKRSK
# [8] = molecular target: T4, Tyrosyl-tRNA synthetase, putative (Trypanosoma cruzi (strain CL Brener)); assay: Trypanosoma cruzi tyrosyl tRNA synthetase (TcYRS) SOP; assay type: functional; details: 30 µM
# [9] = molecular target: Chromo domain-containing protein 1 (Saccharomyces cerevisiae (strain ATCC 204508 / S288c) (Baker's yeast)) (UniProt P32657); assay: ScCHD-1 Enzyme Inhibition Assay; assay type: functional; details: 30 µM; further: in the data most compounds retested in dose-response had high values
# Sequence of Chromo domain-containing protein 1 (Saccharomyces cerevisiae (strain ATCC 204508 / S288c) (Baker's yeast)) (P32657 whole entry, the tested form may be a part): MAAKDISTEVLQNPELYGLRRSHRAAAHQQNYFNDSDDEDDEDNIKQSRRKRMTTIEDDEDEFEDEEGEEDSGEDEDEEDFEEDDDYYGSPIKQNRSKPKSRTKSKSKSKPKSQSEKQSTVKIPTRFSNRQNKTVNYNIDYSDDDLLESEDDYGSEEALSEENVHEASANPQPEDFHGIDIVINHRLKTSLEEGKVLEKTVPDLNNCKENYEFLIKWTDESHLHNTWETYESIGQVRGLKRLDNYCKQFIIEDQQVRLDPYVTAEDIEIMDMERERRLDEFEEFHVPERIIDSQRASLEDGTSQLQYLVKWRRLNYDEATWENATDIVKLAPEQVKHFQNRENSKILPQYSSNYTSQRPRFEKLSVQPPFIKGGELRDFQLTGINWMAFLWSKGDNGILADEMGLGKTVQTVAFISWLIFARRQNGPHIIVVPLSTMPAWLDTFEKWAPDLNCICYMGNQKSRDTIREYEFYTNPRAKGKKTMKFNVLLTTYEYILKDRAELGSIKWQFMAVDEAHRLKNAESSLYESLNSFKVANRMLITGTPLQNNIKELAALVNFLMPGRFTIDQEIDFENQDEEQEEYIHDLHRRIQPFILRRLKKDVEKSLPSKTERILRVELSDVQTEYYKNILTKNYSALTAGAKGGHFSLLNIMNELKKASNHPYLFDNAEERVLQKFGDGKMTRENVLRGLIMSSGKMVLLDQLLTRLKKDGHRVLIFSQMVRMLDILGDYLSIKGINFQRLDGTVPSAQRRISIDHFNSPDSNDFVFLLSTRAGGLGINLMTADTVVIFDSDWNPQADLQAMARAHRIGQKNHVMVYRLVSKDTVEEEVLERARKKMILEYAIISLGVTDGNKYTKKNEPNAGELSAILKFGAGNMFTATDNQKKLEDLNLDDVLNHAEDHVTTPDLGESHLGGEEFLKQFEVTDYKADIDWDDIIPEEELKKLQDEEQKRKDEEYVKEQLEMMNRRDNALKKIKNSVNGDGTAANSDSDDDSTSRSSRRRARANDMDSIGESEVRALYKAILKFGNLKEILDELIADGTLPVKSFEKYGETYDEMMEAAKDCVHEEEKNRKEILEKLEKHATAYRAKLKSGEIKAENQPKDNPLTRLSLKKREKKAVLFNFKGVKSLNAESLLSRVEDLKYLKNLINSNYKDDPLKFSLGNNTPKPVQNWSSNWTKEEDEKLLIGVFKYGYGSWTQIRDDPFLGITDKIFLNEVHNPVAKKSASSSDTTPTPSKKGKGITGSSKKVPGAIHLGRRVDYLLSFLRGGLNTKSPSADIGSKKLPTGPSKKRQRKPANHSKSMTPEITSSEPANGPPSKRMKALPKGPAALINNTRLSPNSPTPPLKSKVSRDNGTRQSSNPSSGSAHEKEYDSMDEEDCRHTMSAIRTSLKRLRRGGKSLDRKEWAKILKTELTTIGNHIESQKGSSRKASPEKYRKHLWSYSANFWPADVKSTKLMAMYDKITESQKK
# Sequence of Protein translocase subunit SecA (Escherichia coli (strain K12)) (P10408 whole entry): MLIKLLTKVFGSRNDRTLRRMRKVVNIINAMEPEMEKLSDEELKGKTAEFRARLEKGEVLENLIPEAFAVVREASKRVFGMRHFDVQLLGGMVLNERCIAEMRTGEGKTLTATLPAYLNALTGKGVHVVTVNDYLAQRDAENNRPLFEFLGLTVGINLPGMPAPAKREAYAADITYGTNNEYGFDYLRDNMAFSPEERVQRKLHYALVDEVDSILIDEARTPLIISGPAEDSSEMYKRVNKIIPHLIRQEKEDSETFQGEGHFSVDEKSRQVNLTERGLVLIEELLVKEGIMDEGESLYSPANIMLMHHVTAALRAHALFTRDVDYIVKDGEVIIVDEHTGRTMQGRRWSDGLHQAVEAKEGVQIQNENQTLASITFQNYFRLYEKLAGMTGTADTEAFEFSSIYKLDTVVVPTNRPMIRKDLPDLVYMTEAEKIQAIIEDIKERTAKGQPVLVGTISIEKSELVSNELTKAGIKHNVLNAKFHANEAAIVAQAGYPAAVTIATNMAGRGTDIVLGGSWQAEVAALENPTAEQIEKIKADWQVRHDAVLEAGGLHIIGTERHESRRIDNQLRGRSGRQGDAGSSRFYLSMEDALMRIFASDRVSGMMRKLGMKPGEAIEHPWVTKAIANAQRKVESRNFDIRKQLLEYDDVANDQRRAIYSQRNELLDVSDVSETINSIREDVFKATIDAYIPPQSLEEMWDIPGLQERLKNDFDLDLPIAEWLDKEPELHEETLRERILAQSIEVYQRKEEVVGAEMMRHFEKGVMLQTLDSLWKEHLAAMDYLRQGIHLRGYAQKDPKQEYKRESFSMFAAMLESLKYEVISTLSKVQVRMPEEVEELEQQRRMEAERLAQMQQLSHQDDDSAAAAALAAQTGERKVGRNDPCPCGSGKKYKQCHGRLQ
# Sequence of Sialic acid-binding Ig-like lectin 9 (Homo sapiens) (Q9Y336 whole entry): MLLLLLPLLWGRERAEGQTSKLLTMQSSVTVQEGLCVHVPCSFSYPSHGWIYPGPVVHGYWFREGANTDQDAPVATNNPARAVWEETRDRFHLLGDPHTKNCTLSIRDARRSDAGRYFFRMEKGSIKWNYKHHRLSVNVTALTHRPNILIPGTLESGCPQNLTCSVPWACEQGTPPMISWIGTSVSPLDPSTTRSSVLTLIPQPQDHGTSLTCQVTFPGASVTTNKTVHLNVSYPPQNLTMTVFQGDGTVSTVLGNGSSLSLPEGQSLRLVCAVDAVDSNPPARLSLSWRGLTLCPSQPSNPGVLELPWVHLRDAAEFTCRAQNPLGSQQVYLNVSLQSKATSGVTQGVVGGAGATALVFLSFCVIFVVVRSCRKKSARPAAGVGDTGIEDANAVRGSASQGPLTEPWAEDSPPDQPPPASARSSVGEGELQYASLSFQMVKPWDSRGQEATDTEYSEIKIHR
Structure (SMILES),Percent Effect [1] [%],Percent Effect [2] [%],Percent Effect [3] [%],Percent Effect [4] [%],Percent Effect (Trypanosoma cruzi) [%],Percent Effect [5] [%],Percent Effect [6] [%],Percent Effect (Homo sapiens) [%],Percent Effect [7] [%],Percent Effect [8] [%],Percent Effect [9] [%]
Cc1cc(C)n(CC2CN(Cc3cccc(C(N)=O)c3)CCO2)n1 (configuration not stated),-2.43,16.2,8.27,-0.119,4.69,8.75,20.7,18.8,7.92,20.7,97.6
CN(CCO)Cc1nnc(C2CCN(C(=O)c3cccnc3)CC2)n1C,-3.37,16,-6.42,14.9,5.75,4.69,6.97,4.06,6.01,16.1,-7.14
COc1cccc(C(=O)N2CCCCC2CNC(N)=O)c1 (configuration not stated),-9.94,5.26,4.5,4.83,-4.58,-3.6,0.0846,1.79,3.45,6.17,0.323
CC(C)CNC(=O)NC(=O)CNc1ccccc1SCC(C)C#N (configuration not stated),-5.8,11,6,16.8,1.37,6.82,9.41,11.3,0,12.5,-5.23
CCC(=O)NCCc1cc(N2CCN(C(C)=O)CC2)nc(C2CC2)n1,-1.34,6.76,12.6,-2.83,-6.72,3.02,10.3,16.2,2.15,11.7,1.75
CC(C)CS(=O)(=O)CC(=O)N(C)Cc1ccc(OC(F)F)cc1,-4.46,2.7,4.52,-5.18,-1.74,0.476,15.2,12.9,-0.529,9.76,-2.02
O=S(=O)(c1cccs1)N1CC[C@H](O)[C@@H]1Cc1ccncc1,-3.12,13.5,9.88,-0.784,-4.79,2.23,22.9,-0.0803,4.32,12.8,-1.7
O=C(c1cccnc1)N1C[C@@H]2CC[C@H](C1)N(Cc1cc(F)ccc1F)C2,0.34,11,29.4,-0.061,3.33,0,10.3,21.9,7.53,15,-7.41
CC(NC(=O)NCCCc1n[nH]c(N)c1C#N)c1cccs1 (configuration not stated),-4.67,22.8,38.5,-12.2,6.52,-14.1,16.6,15.9,8.37,24.1,-7.24
Cc1noc(CN2CCN(Cc3cccs3)CC2)n1,-0.284,15.6,3.17,-3.65,-5.24,4.27,0.845,22.4,6.8,19.5,-5.19
Cc1nc2c(c(C)c1CC(=O)Nc1cccc(C#N)c1)c(=O)[nH]n2C,-5.36,7.79,0.36,-4.8,-4.8,-1.9,10.8,16.6,2.86,2.35,-19.9
CCc1cnc(N2CCC3(CC2)CN(c2cccnc2)C(=O)CO3)nc1,-5.43,0,2.98,-2.45,-3.03,-4.78,7.01,26.6,-4.32,-7.69,6.26
Cc1cc(C2CCCN(C(=O)c3ccc(C)[nH]c3=O)C2)n[nH]1 (configuration not stated),1.38,0,-0.306,6.13,-1.04,-0.401,1.08,-7.96,3.45,-1.24,4.03
CCOc1ccc(CC(CNC(=O)c2ccoc2)C(N)=O)cc1 (configuration not stated),-5.97,13,-355,-18.6,8.13,-3.16,16.7,7.68,7.62,21.2,-16.2
Cc1cc(C)n(CC2CN(CC(=O)Nc3nncs3)CCO2)n1 (configuration not stated),-3.97,15.6,1.37,0.371,-6.37,3.2,-4.05,26.9,6.8,12.2,-2.27
COCC1COCCC12CCN(CCc1ccccc1)CC2 (configuration not stated),-4.75,2.7,0.285,0.939,6.84,-3.33,16.5,1.25,6.93,8.54,0.841
O=C(NCC1CC1)C1CSCN1S(=O)(=O)c1cccc(F)c1 (configuration not stated),-1.87,8.22,-0.192,-1.84,2.94,-0.455,25,-0.563,4.3,12.5,-3.76
CCS(=O)(=O)N(C)C1CCN(C(=O)c2cccc(Cl)c2)CC1,-3.98,16.2,-9.5,1.05,4.3,11.2,9.38,-0.31,6.93,11,-6.5
COc1c(CNCc2ccc(CN(C)C)cc2)c(C(C)C)nn1C,2.77,-5.26,5.16,1.34,-1.5,3.45,2.34,11.8,-0.49,4.88,-1.54
Cc1ccc(CC(=O)N2CCCCC2c2nc(C)cs2)cn1 (configuration not stated),-3.56,3.8,3.35,-2.77,-1.54,4.52,6.52,4.76,-4.17,7.59,-12.2
CCN1CCN(C2CCN(Cc3c(C)noc3C)CC2)C1=O,-8.32,15.2,-5.02,13.7,4.44,-0.38,6.8,3.4,6.4,16.5,-7.48
Cc1cc(C[C@@H]2COC[C@@H]2NC(=O)CN2CCCN(C)CC2)on1,-3.19,16.4,2.04,6.47,6.27,4.54,13.3,4.37,8.6,-55,-6.96
